From the supplement of paper PMC13380429 come the findings set out here.

Unmarked numbers belong to inactive results.

The subject of the assay is Vero E6 infected with SARS-CoV-2. In words: SARS-CoV-2 infection rate relative to infected DMSO; higher = more infection, active = 60 or less. To be noted: 24 h.
`CCCCOCCOc1nc(-c2ccc(C(=O)O)c(F)c2)sc1C` (10 µM): the SARS-CoV-2 infection rate is 108%. As for `O=C(c1ccc(OCCN2CCCCC2)cc1)c1c(-c2ccc(O)cc2)sc2cc(O)ccc12` [raloxifene] (0.833333 µM), the SARS-CoV-2 infection rate was 101%.

In the case of `CC(C)c1c(NC(=O)Nc2ccc(Cl)cc2)c(=O)n(-c2ccccc2)n1C` (10 µM), the SARS-CoV-2 infection rate is 112%.

Take `O=C(O[C@H]1C[C@H]2CC[C@@H](C1)[N+]21CCCC1)C(O)(c1ccccc1)c1ccccc1` [trospium] (10 µM): the SARS-CoV-2 infection rate was 102%. Regarding `COc1ccc(Br)cc1S(=O)(=O)NC(=O)/C=C/c1ccccc1Cc1ccc2ccccc2c1` (10 µM), the SARS-CoV-2 infection rate was 79.5%. To `CC(C)CNc1nc(-c2cccc3ncccc23)cn2c(-c3ccc(C(=O)NC4CC4)cc3)cnc12` (10 µM) belongs 99.5%; to `CS(=O)(=O)n1cc2c(n1)CN([C@H]1CO[C@H](c3cc(F)ccc3F)[C@@H](N)C1)C2` [omarigliptin] (10 µM), 107%; to `CN1CCc2c(c3ccccc3n2Cc2ccc(C(=O)NO)cc2)C1` [tubastatin-A] (0.833333 µM), 95.5%. In the case of `Cc1cc2nc3c(=O)[nH]c(=O)nc-3n(C)c2cc1C=O` (10 µM), the SARS-CoV-2 infection rate is 100%. For `Cc1cc(Nc2cc(CN3CCOCC3)c3nc(C)c(Cc4ccc(Cl)cc4F)n3n2)n[nH]1` (0.833333 µM) the value was 107%; for `Oc1c(I)cc(Cl)c2cccnc12` [clioquinol] (10 µM), 90%.
